Here are results for 8 compounds from PubChem BioAssay (NCI).

The panel holds about 83,000 compounds, 20% with a hit somewhere; the sample as a whole holds those more often.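 Results are percent growth after 48 hours of single-concentration exposure. 100 means growth as in untreated cells, lower positive values show inhibition; negative values down to -100 show cell death.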 Values without a mark were called inactive. Active and inactive are the calls of the source. The calls were made as follows: active = growth percent below 10; inactive = the rest.

Test in all cases: NCI-60 one-dose screen, 48 h (100 = growth as untreated, 0 = no growth, -100 = all killed)
Holding throughout (conditions): 10 µM unless noted

For experiment [1], the system named is HCT-15 colon.
For experiment [2], the system named is HT29 colon.
Experiment [3] has as its system SNB-75 CNS.
The subject of experiment [4] is SNB-19 CNS.
Experiment [5] concerns U251 CNS.
Experiment [6] relates to PC-3 prostate.
Experiment [7] deals with SK-MEL-5 melanoma.
Experiment [8] has as its system UACC-62 melanoma.
The test system of experiment [9] is LOX IMVI melanoma.
In experiment [10] the test system is SK-MEL-28 melanoma.
Experiment [11] concerns SK-MEL-2 melanoma.
Experiment [12] has as its system EKVX NSCLC.
Experiment [13] deals with SN12C renal.
Experiment [14] relates to UO-31 renal.
The test system of experiment [15] is TK-10 renal.
The test system of experiment [16] is CAKI-1 renal.
Experiment [17] has as its system CCRF-CEM leukemia.
The test system of experiment [18] is MOLT-4 leukemia.
Experiment [19] has as its system A498 renal.
The subject of experiment [20] is ACHN renal.

As for `CC(C)C1C2=C(NCCN1C(=O)Cc1ccccc1)C(C)(C)N(Cc1ccccc1)C2=O` (stereo unspecified), the growth in experiment [1] is 95.4%; in [2], 109%; in [3] it was 85.3%; in experiment [4], 96.8%; in experiment [5] it was 103%; in experiment [6], 93.2%. Further, the growth in experiment [7] is 104%; in experiment [8], 92.4%; in [9], 101%; in [10], 104%; in [11], 94.3%; in [12], 94.5%. Besides, the growth in experiment [13] was 98.5%; in experiment [14] it was 87.3%; in [15] it was 97.3%; in experiment [16], 84.2%; in experiment [17] it was 111%; in experiment [18], 96.8%.
Regarding `COC(=O)C1NC(=S)N(c2ccc(Cl)cc2)C1/C=C/c1ccccc1` (stereo unspecified), the growth is 99.4% in experiment [1]; 104% in experiment [2]; 127% in experiment [3]; 103% in experiment [4]; 97.5% in experiment [5]; 86.2% in experiment [6]. The growth in experiment [7] is 102%; in experiment [8], 89.3%; in [9] it was 78.5%; in experiment [10] it was 118%; in experiment [11], 102%; in experiment [12], 92.4%. Besides, the growth was 99.3% in experiment [13]; 86.8% in [14]; 105% in experiment [15]; 91.3% in experiment [16]; 100% in experiment [17]; 103% in experiment [18].
As for `Cc1ccc2nc3c(cc2c1)CSc1nnc(-c2ccc[nH]c2=S)n1N3`, the growth in [1] was 105%; in experiment [2] it was 108%; in experiment [3], 91.4%; in [4], 90.7%; in experiment [5], 112%; in experiment [6], 95.6%. Also, the growth is 96.4% in experiment [7]; 87% in experiment [8]; 96.6% in experiment [9]; 103% in experiment [10]; 100% in experiment [11]; 102% in experiment [12]. The growth in [13] was 92.8%; in [14], 64.3%; in experiment [15], 105%; in [16] it was 78.7%; in experiment [19], 101%; in experiment [17], 104%. In experiment [18], the growth is 91.9%.
Consider `S=c1[nH]cccc1-c1nnc2n1Nc1nc3ccc(Cl)cc3cc1CS2`, for which the growth in experiment [1] was 96.9%; in experiment [2], 110%; in [3] it was 91.4%; in [4], 96.8%; in [5] it was 105%; in [6] it was 97.7%. In addition, the growth in [7] is 98%; in experiment [8], 87.3%; in experiment [9] it was 98%; in [10], 104%; in [11] it was 96.1%; in experiment [12] it was 93.1%. The growth was 102% in experiment [13]; 79.6% in experiment [14]; 111% in experiment [15]; 81.8% in experiment [16]; 107% in experiment [19]; 100% in experiment [17].
On to `Nc1c(C(=O)Nc2ccc(Cl)cc2)cc(-c2nc3ccccc3s2)c(=O)n1NS(=O)(=O)c1ccc(Cl)cc1`, for which the growth was 96.7% in experiment [1]; 104% in [2]; 84.1% in experiment [3]; 99.8% in [4]; 104% in experiment [5]; 104% in experiment [6]. Besides, the growth in experiment [7] was 96.4%; in experiment [8], 89.8%; in experiment [9], 99.3%; in experiment [10] it was 109%; in experiment [11], 102%; in experiment [12], 85.8%. For the same compound, the growth in experiment [13] was 95%; in experiment [14], 85.9%; in experiment [15] it was 147%; in experiment [16] it was 86.4%; in experiment [17], 97.6%.
On to `Cc1cc(Nc2cccc(C(F)(F)F)c2)n2c(nc3ccccc32)c1C#N`, for which the growth in experiment [1] is 12.2%; in [2], 13.2%; in experiment [3], 59.4%; in [4] it was 40.7%; in experiment [5] it was 11.6%; in experiment [6], 21.8%. Further, the growth in experiment [7] was 4.24% (active); in [8], 37.9%; in [9], 59.6%; in experiment [10], 54.8%; in experiment [11], 28.7%; in experiment [12] it was 31.5%. Further, the growth in [13] was 25.4%; in [14], 28.3%; in experiment [15], 58.3%; in experiment [16] it was 38.7%; in experiment [17] it was 55.8%; in [18], 56.6%.
For `C=C(C)[C@@H]1CC[C@]2(C(=O)O)CC[C@]3(C)[C@H](CC[C@@H]4[C@@]5(C)C[C@@H](CC#Cc6ccc(Br)cc6)C(=O)C(C)(C)[C@@H]5CC[C@]43C)[C@@H]12`, the growth in experiment [1] was 65.6%; in experiment [2], 30.7%; in experiment [3], 70.9%; in experiment [4], 40.7%; in experiment [5] it was 3.58% (active); in [6], 28.7%. Also, the growth is 68.6% in experiment [7]; -29% (active) in experiment [8]; 52% in experiment [9]; -35.5% (active) in [10]; -12.6% (active) in experiment [11]; 52.1% in [12]. Also, the growth in experiment [13] is 4.51% (active); in [14] it was 68%; in experiment [15], 62%; in [20], 65%; in experiment [19], -4.41% (active); in [17], 28.9%. The growth in [18] is 31.9%.
On to `COc1ccc2c(c1)c(CC(=O)NCCOCCOCC(=O)Nc1ccc(OC)c(C(N)=O)c1O)c(C)n2C(=O)c1ccc(Cl)cc1`, for which the growth in experiment [1] was 95.5%; in [2] it was 102%; in experiment [3] it was 89.6%; in [4], 106%; in experiment [5] it was 93.3%; in [6], 74.6%. Besides, the growth is 96.6% in experiment [7]; 98.8% in experiment [8]; 90% in [9]; 119% in [10]; 89% in experiment [11]; 94.4% in experiment [12]. Besides, the growth was 101% in experiment [13]; 74.4% in experiment [14]; 100% in experiment [15]; 109% in experiment [20]; 86.6% in experiment [19]; 107% in [17]. In addition, in experiment [18], the growth was 74.7%.
